Source: PubChem (University of Kansas High Throughput Screening Laboratory)
mHTT-CaM PPI inh: disrupts binding of mutant huntingtin to calmodulin; AlphaScreen His-mHTT/GST-CaM binding, luminescence; inhibition, % at 15 µM; 3.6% of 190,000 active; AID 1671202; P42858
Pf apPOL inh: Pf-apPOL DNA polymerase inhibition; AID 1794808; inhibition, % at 10 µM; 0.25% of 210,000 active; Recombinant Pf-apPOL, molecular beacon fluorescence, 1.5 h
A number is an active result; n = inactive; x = no result shown. Most compounds without a hit are left out; they make up all but 3.5% or so of the library. No stated cut-off is given here; in the data, active means inhibition above about 50%; inactive means the rest.

SMILES | mHTT-CaM PPI inh | Pf apPOL inh
Cc1[nH]c2ccc(Br)cc2c(=O)c1CN1CCOCC1 | n | n
Cc1ccc(C2CC(c3cccs3)=NN2C(=O)CN(C)C(=O)C(C)C)cc1 (stereo not drawn) | n | n
Cc1cc(O)c2c(c1)OC(=Cc1cccc(Br)c1)C2=O | 56 | n
O=c1nc(/C=C/c2cn[nH]c2-c2cccs2)cc(C(F)(F)F)[nH]1 | n | x
COc1ccc(N(CC(=O)Nc2ccc(Oc3ccccc3)cc2)S(C)(=O)=O)cc1OC | 52 | n
COc1cc(CNc2cc(OC)c(OC)c(OC)c2)c([N+](=O)[O-])cc1OC | n | n
Cc1ccccc1-n1nc2c(c1NC(=O)c1ccccc1C(F)(F)F)CSC2 | n | n
O=C1c2ccccc2C(=O)c2c1cccc2S(=O)(=O)Nc1ccc(Cl)cc1 | 70.0 | n
CN(C)C=Nc1c(C#N)cnn1-c1ncnc2sc(-c3ccccc3)cc12 | 82 | n
CC(C)(C)C(=O)N1CCCC2(CC(c3ccc(C#N)cc3)=CO2)C1 (stereo not drawn) | n | n
CC1CC(=O)Nc2c1c(NC(=O)c1cc(-c3ccc(F)cc3)n[nH]1)nn2C (stereo not drawn) | n | n
O=S(=O)(Nc1ccccc1F)c1ccc2[nH]c3c(c2c1)CCCC3 | 56 | n
CC(C)C(=O)N1CCCC(c2ccnc(-c3cccc(F)c3)n2)C1 (stereo not drawn) | n | n
COc1ccc(C2C=C(c3ccc(F)cc3)Nc3nnnn32)c(OC)c1 (stereo not drawn) | n | n
CCc1ccc(N(CC(=O)NCc2ccncc2)S(=O)(=O)c2ccccc2)cc1 | n | n
COc1ccc(Cl)cc1C1=N/C(=C/c2ccccc2C(F)(F)F)C(=O)O1 | n | n
O=C1c2ccccc2C(=O)c2c(O)c(O)cc(O)c21 | 75 | n
Cc1ccc(F)c(NS(=O)(=O)c2cc3c(s2)CCN(C(=O)C2CC2)C3)c1 | n | n
CCN(CC)CCCn1c(SCC(=O)N(CC)CC)nc2cc3c(cc2c1=O)OCO3 | n | n
COc1cccc(C2CC(c3ccc(C)c(C)c3)=NC3(CCN(C(C)=O)CC3)N2)c1O (stereo not drawn) | n | n
NC(Cc1c[nH]c2ccc(O)cc12)C(=O)O (stereo not drawn) | x | n
O=C(COc1ccc([N+](=O)[O-])cc1)Nc1cc(Cl)c(Cl)cc1Cl | n | n
O=c1[nH]c2cccnc2n1-c1ccccc1 | n | n
Cc1cc(C)c(S(=O)(=O)N=C2C=CC(=O)C(Br)=C2)cc1C | 58 | n
Cc1ccc(C)c(N2CCN(Cc3ccc(-c4ccccc4[N+](=O)[O-])o3)CC2)c1 | 70 | n
SMILES | mHTT-CaM PPI inh | Pf apPOL inh
CC(=O)N(C1=C(N2CCCC2)C(=O)c2ccccc2C1=O)c1cccc(Cl)c1 | 100.3 | n
N#CSC(C#N)Cc1ccc([N+](=O)[O-])cc1 (stereo not drawn) | 60 | n
NS(=O)(=O)c1ccc(C(=O)NCCNc2cc(-n3cccn3)ncn2)cc1 | n | n
CCCN1CCN(C(=O)c2cc3c(s2)CCN(C(C)=O)C3)CC1 | n | n
CCN1CCN(c2ncc3c(n2)CCN(Cc2cccc(C)c2)C3)CC1 | 79.2 | n
COc1cc(C(=O)N2CCCC(C)(C(=O)NCc3ccc(C)cc3)C2)cc(OC)c1OC (stereo not drawn) | n | n
CC(C)C(NS(=O)(=O)c1cccs1)C(=O)Nc1ccc(F)cc1 (stereo not drawn) | n | n
CCc1nnc(NC(=O)CSc2nc3c(c(=O)n2-c2ccc(C)cc2)SCC3)s1 | n | n
CC(C)c1ccc(C(=O)Nc2nnc3ccccn23)cc1 | 64.8 | n
CC1(C(=O)O)NC(c2cc(Br)ccc2O)C2C(=O)N(c3ccccc3)C(=O)C21 (stereo not drawn) | n | n
COc1cc(C(CC(=O)N2CCCC2)c2c(OC)cc(OC)c3c(-c4ccccc4)cc(=O)oc23)cc(OC)c1OC (stereo not drawn) | 52 | n
O=C1NC2(CCN(C(=O)NC3CCCCC3)CC2)Nc2cc(Cl)ccc21 | n | n
CC(=O)Nc1cccc(N=Cc2cc(Cc3ccccc3)ccc2O)c1 | 95 | n
O=C(CN1CCC2(CC1)N=C(c1cccc(F)c1)C(=O)N2)Nc1ccc(Cl)cc1 | n | n
CC1(C)CC(=O)C2=C(C1)N(c1cccc(C(F)(F)F)c1)C(N)=C(C#N)C2c1cccs1 (stereo not drawn) | 67.0 | n
O=c1[nH]c(SCc2ccccc2Cl)nc2c1CN(Cc1ccccc1)CC2 | n | n
O=C(CN1C(=O)C(c2ccccc2)=NC12CCCCCC2)Nc1ccc(Cl)cc1 | 100 | n
COc1ccc(-c2csc(Nc3ccc(O)cc3)n2)cc1OC | 71 | n
C=CCNC(=O)c1cc2c(=O)n3cccc(C)c3nc2n(CCc2ccccc2)c1=N | n | n
CCOc1ccc(CCNC(=O)c2cc3cc(Br)ccc3oc2=O)cc1OCC | n | n
CC(C)c1c(C2CCN(C(=O)c3ccoc3)CC2)noc1N | n | n
COc1ccc2c(c1)Nc1ccccc1S2 | 63 | x
CCN(CCCNC(=O)c1nn(-c2ccccc2OC)c(=O)c2ccccc12)c1cccc(C)c1 | 62.0 | n
NS(=O)(=O)c1ccc(C(=O)Nc2ccc(-c3ccc(N4CCCC4)nn3)cc2)cc1 | n | n
